Results filed as inconclusive are left out. Where a call stands in place of a potency, no number is given. Calls of active or inactive are those of the source. Calls follow the shape of the dose curve; as a rule, active = well fitted inhibition curve with a large enough effect; inconclusive = small, poorly fitted or top-dose-only effect; inactive = flat fitted curve, though single readings scatter.
The compounds below were run against Calcium and integrin-binding protein 1 (Homo sapiens) (UniProt Q99828) (assay: Primary qHTS for Identification of Calcium Integrin Binding Protein 1 (CIB1) Competitor (AID 1508620;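 also: GST tagged CIB1 binding a fluorescein labelled alphaIIb integrin peptide tracer; top concentration of the series differs between compounds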)). Conditions: CIB1-GST / FITC-alphaIIb peptide fluorescence polarization; series mostly up to 114 µM.
Calcium and integrin-binding protein 1 (Homo sapiens), sequence (Q99828 whole entry, looked up): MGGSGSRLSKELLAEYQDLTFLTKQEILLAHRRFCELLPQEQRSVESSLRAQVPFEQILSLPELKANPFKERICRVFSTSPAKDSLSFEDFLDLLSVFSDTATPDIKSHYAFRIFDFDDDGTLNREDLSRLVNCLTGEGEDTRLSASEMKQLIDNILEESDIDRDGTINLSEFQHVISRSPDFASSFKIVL
Procedure, shortened: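 Fluorescence polarization competition: CIB1-GST (1 uM final) preincubated with compound 15 min at room temperature, then FITC-labeled alphaIIb peptide (100 nM final) added for another 15 min. Polarization read at Ex 480/Em 540.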
`CCOC(=O)c1ccc(O)c2ncc(NCC3CCCN(CCc4ccccc4)C3)cc12` (stereo not drawn) was tested, and the Potency was “inactive”.
For `Cc1cc(C)nc(NC(=S)N2CCN(c3cc(Br)cc(C(F)(F)F)c3)CC2)c1`, the Potency was “inactive”.
`CCCc1nnc(-c2cnn(C)c2N)n1CCCn1ccnc1` was tested, and the Potency was “inactive”.
For `O=C(Cn1ncccc1=O)NCCc1ccccc1`, the Potency was “inactive”.
For `COc1cccc(CCN2C(=O)c3ccccc3NC2c2ccc(OC)c(COc3c(C)cc(NC(C)=O)cc3C)c2)c1` (stereo not drawn), the Potency was “inactive”.
In the case of `COc1cccc(CNc2ccc(S(=O)(=O)Nc3nc(C)cs3)cc2)c1O`, the Potency is reported as “inactive”.
In the case of `NC(=O)C1CCN(c2ncc(Br)cn2)CC1`, the Potency is reported as “inactive”.
`O=S(=O)(Nc1nc(-c2ccccc2C(F)(F)F)nc2ccccc12)c1ccc(Br)cc1` was tested, and the Potency was “inactive”.
In the case of `O=C(O)c1ccc(-n2cccc2/C=C2\SC(=O)N(Cc3ccccc3Cl)C2=O)cc1`, the Potency is reported as “inactive”.
With `CC(C)N1CCc2c(-c3nc4ccccc4s3)csc2C1` the Potency was “inactive”.
For `N#Cc1c(-c2ccc(-c3ccccc3)cc2)no[n+]1[O-]`, the Potency was “inactive”.
`O=c1c2ccccc2nc2sc(Nc3ccc(Br)cc3)nn12` was tested, and the Potency was “inactive”.
`Cc1cccc([S+](=O)([O-])NC2CCN(C#N)CC2)c1` was tested, and the Potency was “inactive”.
For `COc1ccc(N2C[C@]34C=C[C@H](O3)C(C(=O)O)C4C2=O)cc1OC` (stereo partly drawn), the Potency was “inactive”.
With `Cc1occc1-c1ccc2ncnc(NCCc3cnc[nH]3)c2c1` the Potency was “inactive”.
In the case of `CCOc1ccc(CCNC(=O)c2cc3sccc3[nH]2)cc1OCC`, the Potency is reported as “inactive”.
`CCc1cccc(Nc2nn3c(=O)c4ccccc4nc3s2)c1` was tested, and the Potency was “inactive”.
In the case of `Cn1nnnc1Sc1ncnc2scc(-c3cccc4ccccc34)c12`, the Potency is reported as “inactive”.
